PubChem BioAssay

Assay: inhibitors of the yeast RAM network, pilot screen, dse1pr::URA3 reporter, 5-FOA selection (AID 869);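 note: 0% = DMSO wells with no growth and 100% = 10 µM 1-NA-PP1 with full growth; RAM network block rescues cells from 5-FOA so hits raise OD615 growth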
Details: S. cerevisiae dse1pr::URA3 5-FOA growth, OD615, 2 d; at 10 µM; stronger effect = higher value; strain carries analog-sensitive mutant Cbk1 kinase;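 active = inhibition over a set limit, the all-compound mean plus 3 SD, in both replicate runs; inconclusive = over that limit in just one replicate run; inactive = at or under that limit in both runs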

inhibition, inactive:
CCOC(=O)c1sc(N)nc1-c1ccccc1 2.48%
O=C(Nn1nnnc1Nc1ccccc1)C12CC3CC(CC(C3)C1)C2 2.17%
CCCn1c(CN2CCCCC2CC)nc2c1c(=O)n(C)c(=O)n2C (stereo not given) 0.045%
CC(=O)c1cccc(NC(=O)C2CCCN2S(=O)(=O)c2cccc3cccnc23)c1 (stereo not given) 1.09%
CCCC(=O)Nc1ccc(N2CCCCC2)cc1 3.02%
Cc1nc(-c2ccc3c(c2)OCO3)cs1 1.68%
Cc1cccc(OCCSc2cc(C)nc(N)n2)c1 -0.215%
O=C(O)CC(Cn1cnnn1)c1ccccc1 (stereo not given) 1.12%
COc1ccc(C2C(C(=O)NCCN(C)C)c3ccccc3C(=O)N2C)cc1OC (stereo not given) -0.2%
Cc1cc(C)n2nc(SCC(=O)Nc3ccc(F)cc3)nc2n1 2.25%
COc1ccc2c(c1)CC(C1(O)C(=O)N(C)c3ccccc31)C2=O (stereo not given) 0.845%
CCOc1cccc(C(=O)Nc2nnc(-c3ccco3)s2)c1 3.44%
Cc1ccc(Cn2nnc3c(=O)n(CC(=O)c4ccccc4)cnc32)cc1 3.42%
Cc1ccc(C(c2sc3ncnn3c2O)N2CCCCC2)cc1 (stereo not given) 0.04%
Cn1cnnc1SCC(=O)c1ccc2c(c1)CCCC2 0.17%
CCOC(=O)C1C(=O)NC(SC)=C(C#N)C1c1ccccc1F (stereo not given) -1%
CCOC(=O)c1ccc(Nc2ccc(-c3ccc(OC)c(OC)c3)nn2)cc1 2.08%
CCOC(=O)c1ccc2c(c1)NC(=O)C(N1CCN(c3ccc(OC)cc3)CC1)S2 (stereo not given) 4.31%
Nc1ccc2nc(-c3ccc(Cl)cc3)[nH]c2c1 0.935%
CCOC(=O)c1c(N=CN(C)C)c(C#N)n2c1CCC2 1.11%
Cc1ccc(C(=O)Nc2ccc(S(=O)(=O)N3CCN(C)CC3)cc2)o1 1.32%
CC(=O)c1cccc(NC(=O)c2cc3ccccn3n2)c1 0.705%
Cc1cc(Nc2ccc(F)cc2C)n2nc(C)nc2n1 2.01%
CCSC1=C(C#N)C(c2ccccc2C)CC(=O)N1 (stereo not given) 1.98%
CCOc1ccc(NC(=O)Nc2ccc3c(c2)N(C)C(=O)CS3)cc1 4.93%
CCN(CC)C(=O)C1CCCN(C/C=C/c2ccccc2)C1 (stereo not given) 0.74%
N#CCCCSc1nnc(-c2ccc(Cl)cc2)n1-c1ccccc1 1.34%
CCCC(=O)NCCc1cc2ccc(C)c(C)c2[nH]c1=O 1.91%
Cc1ccc(-c2ccc(CCC(=O)O)n2C(C)C)cc1 2.1%
COc1ccc(S(=O)(=O)N2Cc3ccccc3CC2C(=O)O)cc1OC (stereo not given) 1.33%
Cc1ccc(-c2csc(N3CCC(C(N)=O)(N4CCCCC4)CC3)n2)cc1 -0.445%
Clc1ccc(NCn2cncn2)nc1 2.67%
O=C(CN1CCCCC1)Nc1nnc(-c2ccccc2)s1 0.38%
CCOC(=O)N1CCN(CC(=O)c2ccc3c(c2)CCN3C(C)=O)CC1 2.14%
CN(C)S(=O)(=O)c1ccc(C(=O)Nc2ccc(Cl)cc2)cc1 2.33%
CCOc1ccc(N(CC(=O)Nc2ccc3c(c2)OCCO3)S(=O)(=O)c2c(C)noc2C)cc1 3.58%
CCOC(=O)c1c(C2CCN(C(=O)OCC)CC2)nc2ccccn12 2.99%
Nc1nc2c(c3c1c(=O)oc1ccccc13)CCCCC2 2.28%
O=C1CN(C(=O)c2ccc(Br)o2)C(c2ccccc2)c2cc(F)ccc2N1 (stereo not given) 1.08%
Cc1cc(=O)c2c(C)nn(-c3ccccc3)c2[nH]1 2.23%
